Inconclusive results are not listed. Unmarked numbers belong to inactive results. The source made the active and inactive calls. Unless noted, the call rests on the fitted dose curve.
Test: Cell Viability - BJ (AID 421);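 further: potency means the concentration at half of the fitted maximal effect; cells exposed to compound for 40 hours at 37 °C before readout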
Settings: BJ fibroblast viability, qHTS
How it was run: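 Cytotoxicity in human BJ foreskin fibroblasts is scored as loss of cellular ATP after a 40-hour exposure, measured by luciferase luminescence. Controls are DMSO and 100 uM tamoxifen.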

| Compound | Potency |
| --- | --- |
| O=c1c(O)c(-c2ccc(O)cc2)oc2cc(O)cc(O)c12 | > 92 µM |
| CN(C)CCC(c1ccccc1)c1ccccn1 (stereo not given) | > 92 µM |
| CCn1cc(C(=O)O)c(=O)c2ccc(C)nc21 | > 92 µM |
| O=c1[nH]cnc2c1ncn2[C@H]1CC[C@@H](CO)O1 | > 92 µM |
| O=c1cc(-c2ccc(O)cc2)oc2cc(O)cc(O)c12 | > 92 µM |
| CC1=C(/C=C/C(C)=C/C=C/C(C)=C/C(=O)Nc2ccc(O)cc2)C(C)(C)CCC1 | 30.8 µM (active) |
| O=C(O)Cc1cccc2ccccc12 | > 92 µM |
| CC(=O)O[C@]1(C(C)=O)CC[C@H]2[C@@H]3C=C(Cl)C4=CC(=O)[C@@H]5C[C@@H]5[C@]4(C)[C@H]3CC[C@@]21C | > 92 µM |

Test: Cell Viability - Jurkat (AID 426;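 active means dose-dependent loss of cell ATP signal giving a full or clear fitted curve, ranked by lower potency value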;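 further: potency means the concentration at half of the fitted maximal effect; cells exposed to compound for 40 hours at 37 °C before ATP read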)
Settings: qHTS
How it was run: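 Cells of the human T-cell leukemia line Jurkat (E6-1) are seeded at 5000 per well, treated with compound across a concentration range for 40 hours at 37 °C, then lysed with CellTiter-Glo; luminescence reports ATP.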

| Compound | Potency |
| --- | --- |
| O=c1c(O)c(-c2ccc(O)cc2)oc2cc(O)cc(O)c12 | > 92 µM |
| CN(C)CCC(c1ccccc1)c1ccccn1 (stereo not given) | > 92 µM |
| CCn1cc(C(=O)O)c(=O)c2ccc(C)nc21 | > 92 µM |
| O=c1[nH]cnc2c1ncn2[C@H]1CC[C@@H](CO)O1 | > 92 µM |
| CC1=C(/C=C/C(C)=C/C=C/C(C)=C/C(=O)Nc2ccc(O)cc2)C(C)(C)CCC1 | 2.16 µM (active) |
| O=C(O)Cc1cccc2ccccc12 | > 92 µM |

Test: Cell Viability - Hek293 (AID 427;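 active means compounds whose dose-response curve shows a full or clear partial loss of cell viability, called from curve shape rather than a numeric limit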;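 further: potency means the concentration at half of the fitted maximal effect; cells exposed to compound for 40 hours at 37 °C before reading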)
Settings: qHTS
How it was run: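 qHTS, human embryonic kidney (adenovirus-transformed) cells; 40 hr cpd, 37 °C; CellTiter-Glo ATP luminescence. Norm: DMSO = 0, 100 uM tamoxifen = 100% inhibition. Hill-fit AC50.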

| Compound | Potency [µM] |
| --- | --- |
| O=c1c(O)c(-c2ccc(O)cc2)oc2cc(O)cc(O)c12 | > 92 |
| CN(C)CCC(c1ccccc1)c1ccccn1 (stereo not given) | > 92 |
| CCn1cc(C(=O)O)c(=O)c2ccc(C)nc21 | > 92 |
| O=c1[nH]cnc2c1ncn2[C@H]1CC[C@@H](CO)O1 | > 92 |
| O=C(O)Cc1cccc2ccccc12 | > 92 |

Test: Cell Viability - HepG2 (AID 433);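 further: potency means the concentration at half of the fitted maximal effect; potency for ATP loss meaning cytotoxicity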
Settings: qHTS
How it was run: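 ATP luminescence (CellTiter-Glo) after 40 h compound exposure, 37 °C, HepG2, 1500 cells/well, complete medium. Normalized: DMSO = basal, 100 uM tamoxifen = 100% inhibition. AC50 via standard Hill equation.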

| Compound | Potency |
| --- | --- |
| O=c1c(O)c(-c2ccc(O)cc2)oc2cc(O)cc(O)c12 | > 92 µM |
| CN(C)CCC(c1ccccc1)c1ccccn1 (stereo not given) | > 92 µM |
| CCn1cc(C(=O)O)c(=O)c2ccc(C)nc21 | > 92 µM |
| O=c1[nH]cnc2c1ncn2[C@H]1CC[C@@H](CO)O1 | > 92 µM |
| O=c1cc(-c2ccc(O)cc2)oc2cc(O)cc(O)c12 | > 92 µM |
| CC1=C(/C=C/C(C)=C/C=C/C(C)=C/C(=O)Nc2ccc(O)cc2)C(C)(C)CCC1 | 34.9 µM (active) |
| O=C(O)Cc1cccc2ccccc12 | > 92 µM |
| CC(=O)O[C@]1(C(C)=O)CC[C@H]2[C@@H]3C=C(Cl)C4=CC(=O)[C@@H]5C[C@@H]5[C@]4(C)[C@H]3CC[C@@]21C | > 92 µM |

Test: Cell Viability - MRC5 (AID 434);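 further: potency means the concentration at half of the fitted maximal effect; potency reflects cytotoxicity seen as loss of intracellular ATP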
Settings: MRC5 lung fibroblast viability, qHTS
How it was run: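 Decrease in intracellular ATP, quantified by luciferase light output, reflects compound toxicity toward MRC5 cells exposed for 40 hr in complete culture medium. Concentration-response curves, scaled between DMSO and 100 uM tamoxifen, gave AC50 values.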

| Compound | Potency |
| --- | --- |
| O=c1c(O)c(-c2ccc(O)cc2)oc2cc(O)cc(O)c12 | > 92 µM |
| CN(C)CCC(c1ccccc1)c1ccccn1 (stereo not given) | > 92 µM |
| CCn1cc(C(=O)O)c(=O)c2ccc(C)nc21 | > 92 µM |
| O=c1[nH]cnc2c1ncn2[C@H]1CC[C@@H](CO)O1 | > 92 µM |
| CC1=C(/C=C/C(C)=C/C=C/C(C)=C/C(=O)Nc2ccc(O)cc2)C(C)(C)CCC1 | 24.7 µM (active) |
| O=C(O)Cc1cccc2ccccc12 | > 92 µM |
| CC(=O)O[C@]1(C(C)=O)CC[C@H]2[C@@H]3C=C(Cl)C4=CC(=O)[C@@H]5C[C@@H]5[C@]4(C)[C@H]3CC[C@@]21C | > 92 µM |

Test: Cell Viability - SK-N-SH (AID 435); further: potency means the concentration at half of the fitted maximal effect
Settings: SK-N-SH neuroblastoma cell viability qHTS
How it was run: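 CellTiter-Glo ATP luminescence, 20 min RT read; cells pre-plated 5 hr, compound 40 hr at 37 °C, 1500 cells/well, complete medium. Normalized DMSO = 0, 100 uM tamoxifen = 100% inhibition; Hill-fit AC50.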

| Compound | Potency |
| --- | --- |
| O=c1c(O)c(-c2ccc(O)cc2)oc2cc(O)cc(O)c12 | > 92 µM |
| CN(C)CCC(c1ccccc1)c1ccccn1 (stereo not given) | > 92 µM |
| CCn1cc(C(=O)O)c(=O)c2ccc(C)nc21 | > 92 µM |
| O=c1[nH]cnc2c1ncn2[C@H]1CC[C@@H](CO)O1 | > 92 µM |
| CC1=C(/C=C/C(C)=C/C=C/C(C)=C/C(=O)Nc2ccc(O)cc2)C(C)(C)CCC1 | 7.43 µM (active) |
| O=C(O)Cc1cccc2ccccc12 | > 92 µM |

Test: NFAT Signaling Pathway (AID 444; active means well fitted curve in either direction with a large enough effect, not every such curve was filed as active;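 further: carbachol stimulus at about its EC50 of 1 µM final; on the % scale 0 is the no-effect control and ±100 the full control effect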)
Settings: Jurkat NFAT-bla M1, carbachol, beta-lactamase ratio, 5 h; series mostly up to 17.2 µM; activity change, negative = inhibition: at the top concentration
How it was run: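 Jurkat cells carrying an NFAT-driven β-lactamase reporter and co-transfected muscarinic M1 receptor were treated with compound plus carbachol (1 uM final, an EC50 level) for 5 h at 37 °C. CCF4 loading followed for 1 h at RT; 460/530 nm ratio gave %activity.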

| Compound | activity change, negative = inhibition | outcome |
| --- | --- | --- |
| CC(C(=O)O)c1ccc(-c2ccccc2)c(F)c1 (stereo not given) | 7.83% | – |
| CC(C)(C)c1ccc(C(O)CCCN2CCC(C(O)(c3ccccc3)c3ccccc3)CC2)cc1 (stereo not given) | -2.2% | – |
| CC(C)NCC(O)COc1cccc2[nH]ccc12 (stereo not given) | 18.9% | – |
| O=C1C[C@@H](c2ccc(O)cc2)Oc2cc(O)cc(O)c21 | 12.9% | – |
| COc1ccc2c3c1OC1C[C@@H](O)C=C[C@@]31CCN(C)C2 (stereo not given in full) | 1.6% | – |
| CCN(CC)CCNC(=O)c1ccc(N)cc1 | – | inactive |
| COc1cccc(-c2cc(=O)c3ccccc3o2)c1N | 4.41% [at 38 µM] | – |
| NC(N)=Nc1nc(CSCC/C(N)=N/S(N)(=O)=O)cs1 | – | inactive |
| CC(=O)N[C@@H](CS)C(=O)O | 6.86% | – |
| Nc1ncnc2c1ncn2[C@@H]1O[C@@H](CO)[C@H](O)[C@H]1O | -2.09% | – |

Reference: PubChem BioAssay (NCATS)
